{"source": "PubChem BioAssay AID652115", "about": "(Broad Institute, 2013)", "note": "Several values for one entry are separate records, joined by “and”; a condition that tells them apart may be missing. Equal entries are not always repeated. About 3,800 (1.2%) of roughly 330,000 compounds were called active. Rule as the data show it: active = inhibition above about 15%; inconclusive = no clear call, values can overlap the other calls; inactive = below that. The entries come from a sample that favours actives as a whole."}
{"biological_target": "NAD-dependent protein deacylase sirtuin-5, mitochondrial (Homo sapiens) (UniProt Q9NXA8)", "sequence (Q9NXA8 whole entry, looked up)": "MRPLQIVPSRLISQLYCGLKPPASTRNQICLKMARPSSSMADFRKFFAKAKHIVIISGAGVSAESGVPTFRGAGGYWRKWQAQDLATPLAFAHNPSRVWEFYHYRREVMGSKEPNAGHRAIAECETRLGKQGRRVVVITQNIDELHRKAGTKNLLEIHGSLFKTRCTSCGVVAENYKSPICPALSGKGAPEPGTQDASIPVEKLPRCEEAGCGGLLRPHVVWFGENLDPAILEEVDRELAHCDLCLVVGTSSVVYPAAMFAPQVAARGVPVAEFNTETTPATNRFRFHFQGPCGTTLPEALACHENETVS", "test": "SIRT5 desuccinylase inhibitors, primary screen, biochemical, fluorescence imaging, single point, set 5 (AID 652115)", "settings": "Purified SirT5, succinyl-peptide AMC, trypsin-coupled fluorescence; at 15 µM; stronger effect = higher value"}
{"smiles": "CC=Cc1ccc2n(c1=O)C[C@@H]1[C@@H](CO)[C@H](C(=O)NC3CCCC3)[C@H]2N1C(=O)c1cnccn1", "note": "(mixture of isomers)", "inhibition": "-1.91% (inactive)"}
{"smiles": "COc1cc(C)c(CN2CCN(C(=O)CCC(=O)c3ccc(C)s3)CC2)cc1OC", "inhibition": "19.2% (active)"}
{"smiles": "CCCCN(C(=O)c1ccc(S(=O)(=O)N2CCOCC2)cc1)C1CCS(=O)(=O)C1", "note": "(stereo unspecified)", "inhibition": "2.17% (inactive)"}
{"smiles": "Cc1ccc(NC(=O)Cn2c(C)csc2=O)cc1", "inhibition": "4.07% (inactive)"}
{"smiles": "COc1ccc2c3c(n(C)c2c1)[C@@H](CO)N(C(=O)CN1CCOCC1)CC31CCN(C(=O)C2CC2)CC1", "inhibition": "-4.96% (inactive)"}
{"smiles": "COc1cccc(/C=C2/SC(=S)N(CC(=O)NC3C=CS(=O)(=O)C3)C2=O)c1", "note": "(stereo unspecified)", "inhibition": "7.07% (inactive)"}
{"smiles": "O=C(Nc1nnc(C2CC2)s1)c1cc(Cl)sc1Cl", "inhibition": "-1.4% (inactive)"}
{"smiles": "O=C(C[C@@H]1CC[C@H](NC(=O)C2CCOCC2)[C@@H](CO)O1)Nc1ccccc1", "inhibition": "-0.611% (inactive)"}
{"smiles": "C[C@@H]1CN([C@H](C)CO)S(=O)(=O)c2ccc(/C=C/c3ccccc3)cc2O[C@@H]1CN(C)Cc1ccccc1", "inhibition": "23.2% (active)"}
{"smiles": "O=C(C[C@H]1CC[C@H]2[C@@H](COC[C@@H](O)CN2C(=O)Nc2ccc(C(F)(F)F)cc2)O1)NC1Cc2ccccc2C1", "inhibition": "-1.39% (inactive)"}
{"smiles": "COc1ccc(NC(=O)N(C)C[C@@H]2OCCCC[C@H](C)Oc3ccc(NC(=O)c4ccccc4)cc3C(=O)N([C@H](C)CO)C[C@H]2C)cc1", "inhibition": "3.2% (inactive)"}
{"smiles": "COc1ccc(C2NC(=O)N(C)C(C)=C2[N+](=O)[O-])cc1", "note": "(stereo unspecified)", "inhibition": "2.48% (inactive)"}
{"smiles": "O=S(=O)(Cc1ccccc1)c1nc2ccccc2n1Cc1ccccn1", "inhibition": "21.7% (active)"}
{"smiles": "CCOC(=O)c1c(-c2ccccc2)oc2cc(Br)c(O)cc12", "inhibition": "0.164% (inactive)"}
{"smiles": "Cc1ccc(F)cc1S(=O)(=O)N[C@@H]1CCN(Cc2ccc(-c3ccccc3)cc2)C1", "inhibition": "4.54% (inactive)"}
{"smiles": "CCNC(=O)C[C@H]1CC[C@@H]2[C@H](COC[C@H](O)CN2S(=O)(=O)c2ccc(Oc3ccccc3)cc2)O1", "inhibition": "-0.497% (inactive)"}
{"smiles": "COc1ccc2c3c([nH]c2c1)[C@H](CO)N(C(=O)c1ccccc1)CC31CN(C(=O)Nc2cccc(F)c2)C1", "inhibition": "1.05% (inactive)"}
{"smiles": "O=C(Nc1cc(F)ccc1F)N[C@H]1CC[C@@H](CCn2cc(C3CCCC3)nn2)O[C@@H]1CO", "inhibition": "-0.428% (inactive)"}
{"smiles": "CCCN1[C@H](C(=O)N[C@H](C)c2ccccc2)[C@@H](CO)[C@@H]2Cn3c(ccc(-c4ccccc4)c3=O)[C@@H]21", "inhibition": "-2.75% (inactive)"}
{"smiles": "C[C@@H](O)C#Cc1cnc2c(c1)C(=O)N([C@@H](C)CO)C[C@H](C)[C@H](CN(C)Cc1cncnc1)O2", "inhibition": "8.12% (inactive)"}
{"smiles": "Cc1ccc(-c2cnc3c(c2)C(=O)N([C@@H](C)CO)C[C@H](C)[C@H](CN(C)C(=O)c2cccnc2)O3)cc1", "inhibition": "1.09% (inactive)"}
{"smiles": "COc1ccccc1OCC(=O)O/N=C(\\N)c1ccccn1", "inhibition": "0.993% (inactive)"}
{"smiles": "C[C@@H]1CN([C@@H](C)CO)S(=O)(=O)c2ccc(-c3cccc(F)c3)cc2O[C@@H]1CN(C)S(=O)(=O)c1ccccc1", "inhibition": "12% (inactive)"}
{"smiles": "C[C@@H]1CN([C@@H](C)CO)C(=O)c2ccccc2-c2ccccc2CO[C@H]1CN(C)C(=O)Nc1ccccc1", "inhibition": "-1.46% (inactive)"}
{"smiles": "COc1ccc2c3c(n(C)c2c1)[C@@H](CO)N(C(=O)Nc1cccc(F)c1)CC31CCN(Cc2nccs2)CC1", "inhibition": "35.6% (active)"}
{"smiles": "N#CC(C#N)=CN=c1ccn(Cc2ccc(Cl)cc2Cl)cc1", "inhibition": "16.1% (active)"}
{"smiles": "CO[C@@H]1CN(C)C(=O)c2ccc(NC(=O)Nc3ccccc3)cc2OC[C@H](C)N(C(=O)CC2CC2)C[C@@H]1C", "inhibition": "6.27% (inactive)"}
{"smiles": "CO[C@@H]1CN(C)C(=O)c2cc(NS(=O)(=O)CC(F)(F)F)ccc2OC[C@H](C)N(Cc2ccccn2)C[C@@H]1C", "inhibition": "2.12% (inactive)"}
{"smiles": "Cc1ccc(N2CC(C(=O)Nc3ccc(S(=O)(=O)N4CCCC4)cc3)CC2=O)cc1C", "note": "(stereo unspecified)", "inhibition": "-0.84% (inactive)"}
{"smiles": "CN1c2ccc(-c3ccccc3)cc2[C@H]2[C@H](CCN2C(=O)Cc2ccccn2)[C@H]1CO", "inhibition": "21.9% (active)"}
{"smiles": "O=C(N/N=C/c1ccc2c(c1)OCO2)C(=O)N1CCCC1", "inhibition": "-0.951% (inactive)"}
{"smiles": "Cc1noc(C)c1S(=O)(=O)N(C)C[C@H]1Oc2ccc(NC(=O)C3CCCCC3)cc2C(=O)N([C@H](C)CO)C[C@@H]1C", "inhibition": "-3.3% (inactive)"}
{"smiles": "CO[C@@H]1CN(C)C(=O)c2cc(NC(=O)C3CCC3)ccc2OC[C@H](C)N(Cc2nccs2)C[C@H]1C", "inhibition": "-1.69% (inactive)"}
{"smiles": "Cc1ccccc1NC(=O)CN1C(=O)N/C(=C\\c2cccn2-c2cccc(C(=O)O)c2)C1=O", "inhibition": "18.5% (active)"}
{"smiles": "CO[C@H]1O[C@H](CO)[C@@H](OC(=O)Nc2ccccc2)[C@H](OC(=O)Nc2ccc3c(c2)OCO3)[C@H]1OC(=O)Nc1ccc2c(c1)OCO2", "inhibition": "2.4% (inactive)"}
{"smiles": "Cc1scc(C(=O)NNC(=S)NCC(C)C)c1C", "inhibition": "-4.94% (inactive)"}
{"smiles": "CCCNC(=O)C[C@H]1C[C@@H]2c3cc(NC(=O)NC4CCCC4)ccc3O[C@@H]2[C@@H](CO)O1", "inhibition": "-4.3% (inactive)"}
{"smiles": "CO[C@@H]1CN(C)C(=O)c2cc(NC(C)=O)ccc2OC[C@H](C)N(C(=O)CC2CC2)C[C@@H]1C", "inhibition": "0.181% (inactive)"}
{"smiles": "Cc1noc(C)c1S(=O)(=O)N(C)C[C@H]1Oc2ccc(NC(=O)C3CC3)cc2C(=O)N([C@H](C)CO)C[C@@H]1C", "inhibition": "20.9% (active)"}
{"smiles": "COc1cccc(-c2ccc([C@H]3[C@H]4CN(C(=O)NC(C)C)CC(=O)N4[C@H]3CO)cc2)c1", "inhibition": "1.38% (inactive)"}
{"smiles": "CCCNC(=O)N1CC(=O)N2[C@H](CO)[C@@H](c3ccc(-c4ccc(F)cc4)cc3)[C@H]2C1", "inhibition": "4.11% (inactive)"}
{"smiles": "CC=Cc1ccc2n(c1=O)C[C@@H]1[C@@H](CO)[C@H](C(=O)NCC3CC3)[C@H]2N1C(=O)c1ccccc1", "note": "(mixture of isomers)", "inhibition": "-10.5% (inactive)"}
{"smiles": "CC(C)CC#Cc1ccc2c(c1)O[C@H](CN(C)S(=O)(=O)c1cccc(F)c1)[C@@H](C)CN([C@@H](C)CO)S2(=O)=O", "inhibition": "19.1% (active)"}
{"smiles": "CN1c2ccc(C3=CCCCC3)cc2[C@@H]2[C@@H](CCN2C(=O)Nc2cc(F)ccc2F)[C@@H]1CO", "inhibition": "1.41% (inactive)"}
{"smiles": "CC(Oc1ccccc1F)C(=O)NN", "note": "(stereo unspecified)", "inhibition": "5.06% (inactive)"}
{"smiles": "C[C@H]1CN([C@@H](C)CO)C(=O)Cc2cc(NC(=O)Nc3ccc4c(c3)OCO4)ccc2O[C@H]1CN(C)CC1CC1", "inhibition": "-1.18% (inactive)"}
{"smiles": "CCOc1cc(C)ccc1OCc1nnc(SCC(=O)Nc2cccc(C(=O)O)c2)n1-c1ccccc1", "inhibition": "60.5% (active)"}
{"smiles": "CC(C)Oc1ccc(C(=O)NCC(=O)Nc2ccc3c(c2)CCC3)cc1", "inhibition": "-4.19% (inactive)"}
{"smiles": "CC(C)NC(=O)Nc1ccc2c(c1)CC(=O)N([C@H](C)CO)C[C@H](C)[C@H](CN(C)Cc1ccc3c(c1)OCO3)O2", "inhibition": "4.37% (inactive)"}
{"smiles": "COc1cccc(S(=O)(=O)N2C[C@@H]3N[C@H](C2)C3c2ccc(-c3cccc(C(=O)N(C)C)c3)cc2)c1", "note": "(stereo partly specified)", "inhibition": "1.44% (inactive) and 6.3% (inactive)"}
{"smiles": "Cc1cccc(-n2c(C)cc(/C=N\\NC(=O)c3cccs3)c2C)c1", "inhibition": "-1.07% (inactive)"}
